Assay results from PubChem BioAssay AID540276 (National Center for Advancing Translational Sciences (NCATS), 2011).
“And” between values parts separate entries of the source, which are not always exact repeats. Identical values can stand only once. Screen size: about 300,000 compounds; about 5,400 (1.8%) were called active. Inconclusive results (about 28%) are left out. Calls follow the shape of the full dose curve; tested in HEK293 cells. The list comes from a sample in which actives are over-represented; it also holds similar structures and randomly drawn compounds. A call without a number means that no potency is given here. A structure can be active in one record and inactive in another.

assay: qHTS for inhibitors of binding or entry into cells for Marburg Virus; conditions: Marburg virus pseudotyped entry inhibition, cell reporter; series mostly up to 37.8 µM
Potency is read from the fitted curve at half-maximal effect.

SMILES	Potency
CC1CCN(C(=O)/C(=C\c2ccccc2)NC(=O)c2ccccc2)CC1	inactive
CCc1ccc(NC(=O)CN2C(=O)C(c3ccccc3)=NC23CCCCCC3)cc1	inactive
N#CC1(Nc2ccc(-c3ccc(Cl)cc3)cc2)CCCC1	inactive
COc1ccc(OC[C@H]2CN3[C@@H](CC[C@@H](C)[C@@H]3c3ccc(Br)cc3)C(=O)O2)cc1	inactive
Cc1noc(COc2ccccc2OCC(O)CNC(C)(C)C)n1 (stereo not drawn)	inactive
Cc1cc(C)nc(N/N=C/c2ccncc2)n1	inactive
Cc1ccc(Nc2nc(-c3ccc(O)cc3O)cs2)nc1	4.47 µM (active)
Cc1cc(C)cc(OCC(=O)Nc2nc3ccc([N+](=O)[O-])cc3s2)c1	inactive
CC(=O)c1c(OCC(=O)N(C)C2CCCCC2)ccc2c(C)cc(=O)oc12	inactive
O=C(NC(Nc1nc2ccc([N+](=O)[O-])cc2s1)(C(F)(F)F)C(F)(F)F)c1ccccc1	0.517 µM (active)
CCc1ccccc1NC(=S)N(CCN1CCCCCC1)Cc1ccco1	inactive
COc1ccc(CCNC(=O)CCc2ccccc2O)cc1OC	inactive
CN(C)c1cc2c(Nc3ccc4c(cnn4Cc4ccccc4)c3)ncnc2cn1	8.91 µM (active)
C/C(=N\NC(=O)Cc1ccc(Br)cc1)c1cccnc1	inactive
COC(=O)Nc1ccc(S(=O)(=O)Nc2cc(OC)nc(OC)n2)cc1	inactive
O=C(NCCN1CCOCC1)c1cc(-c2cccs2)nc2ccccc12	inactive
Cc1ccc(NNC(=O)c2cccs2)cc1Cl	6.31 µM (active)
O=C(/C=C/c1ccccc1)c1ccoc1	inactive
O=C(Nc1ccc(S(=O)(=O)NCC2CCCO2)cc1)c1ccc(F)cc1 (stereo not drawn)	inactive
CCN(CC)CCOc1ccc2c(c1)C(=NNC(=O)c1ccccn1)c1cc(OCCN(CC)CC)ccc1-2	10.3 µM (active)
CSc1ccc(/C=N\NC(=O)COc2ccc(Cl)cc2Br)cc1	inactive
Cc1ccc(NC(=O)COc2coc(CN3CCc4ccccc4C3)cc2=O)cc1Cl	inactive
COc1ccc(N2CC(C(=O)N[C@@H](C)C(=O)N3CCCCC3)CC2=O)cc1 (stereo partly drawn)	inactive
O=C(COC(=O)c1ccc([N+](=O)[O-])cc1Cl)NC(=O)c1ccccc1	inactive
Cn1ncc2c(Nc3cccc4ccccc34)ncnc21	inactive
CC(=O)Nc1ccc(S(=O)(=O)Nc2cc(C)cn(Cc3ccc(C)cc3)c2=O)cc1	inactive

SMILES	Potency
Cc1ccc(C(=O)Nc2ccc3c(c2)OCCO3)cc1S(=O)(=O)N1CCOCC1	inactive
Cc1ccc(CS(=O)Cc2ccc(C(=O)N3CCOCC3)o2)cc1 (stereo not drawn)	inactive
CC(=O)OC(C(=O)NC1CCCCC1)c1ccccc1 (stereo not drawn)	inactive
Cn1c(N)c(C(=O)COC(=O)/C=C/c2cccc(C(F)(F)F)c2)c(=O)n(C)c1=O	inactive
CCc1cc(C(=O)c2ccc(OC)cc2)c(NC(=O)CN2CCN(C)CC2)s1	3.55 µM (active)
COCCn1c(C)cc(C2=NNC(=Nc3ccc(F)cc3)SC2)c1C	inactive
NS(=O)(=O)c1cccc(NC(=O)COC(=O)c2cc([N+](=O)[O-])ccc2N2CCCC2)c1	inactive
O=C(CN1CCc2ccccc2C1)Nc1cccc(S(=O)(=O)N2CCOCC2)c1	inactive
CCN(CC(=O)Nc1ccc(OC)cc1)C(=O)c1ccc(=O)n(Cc2ccccc2)n1	inactive
Cc1cccc(N(Cc2ccccc2)C(=O)c2cc(S(=O)(=O)N3CCOCC3)ccc2F)c1	inactive
O=C(COc1ccc([N+](=O)[O-])cc1Cl)Nc1ccc2[nH]c(=O)[nH]c2c1	inactive
COc1ccc(OCC(O)CNCCNc2nccc(C(F)(F)F)n2)cc1 (stereo not drawn)	inactive
CC(=O)NCCC(=O)Nc1nc(-c2ccc3c(c2)OCCO3)cs1	inactive
CCCCN(C(=O)c1ccc(C)o1)c1c(N)n(CCCC)c(=O)[nH]c1=O	inactive
CCOC(=O)c1sc2nc(CSc3ccccc3)[nH]c(=O)c2c1C	8.91 µM (active)
CC1(C)Cc2c(cnn2-c2cccc(F)c2)C(NC(=O)c2cc[n+]([O-])cc2)C1 (stereo not drawn)	inactive
CSCCC(NS(=O)(=O)/C=C/c1ccccc1)C(=O)N1CCC(C)CC1 (stereo not drawn)	inactive
COc1ccc(S(=O)(=O)N2CCCCC2)cc1Br	inactive
O=C(NCCc1cccc(F)c1)C1CCCN(c2nc3ccccc3s2)C1 (stereo not drawn)	inactive
CCCCCC(=O)Nc1ccc(C(=O)N/N=C/c2ccc([N+](=O)[O-])cc2)cc1	inactive
Cc1nc2ccccc2c(C(=O)O)c1-c1ccccn1	inactive
O=C(CC(O)(C(F)(F)F)C(F)(F)F)Nc1ccc(Cl)c(Cl)c1	3.26 µM (active)
CC(=O)C1=C(C)NC(C)=C(C(C)=O)C1c1cn(-c2ccccc2)nc1-c1cccs1	inactive
CCN1/C(=C/c2ccc3ccc(C)cc3[n+]2CC)Sc2ccccc21	5.01 µM (active)
CC(=O)c1c(O)c(C)c(O)c(Cc2c(O)c3c(c(C(=O)/C=C/c4ccccc4)c2O)OC(C)(C)C=C3)c1O	inactive and 3.16 µM (active)
Cn1nnnc1SCC(=O)Nc1sccc1C(N)=O	inactive

SMILES	Potency
CCN(CC(=O)Nc1c(F)cccc1F)C(=O)Cc1cccs1	inactive
O=C(NNS(=O)(=O)c1ccc(F)cc1)c1ccc([N+](=O)[O-])cc1Cl	inactive
N#Cc1cccc(NC(=O)COC(=O)c2ccccc2C(=O)c2ccc(Cl)c([N+](=O)[O-])c2)c1	23.1 µM (active)
COc1ccc2[nH]c3c(c2c1)CCN(C(=O)CCC1CCCC1)C3c1ccc(F)cc1 (stereo not drawn)	0.631 µM (active)
Cc1cc(C)c2cc(CN(Cc3nnnn3Cc3ccc(F)cc3)C3CCCC3)c(=O)[nH]c2c1	inactive
CC(NCc1ccccc1OC1CCCC1)c1ccccc1 (stereo not drawn)	7.94 µM (active)
Cc1cc(C(F)(F)F)nc(SCC(=O)Nc2nccs2)n1	inactive
O=C1NCC(c2ccccc2)(c2ccccc2)C(=O)N1	inactive
Cc1c(NC(=O)C(C)OC(=O)c2ccccc2O)c(=O)n(-c2ccccc2)n1C (stereo not drawn)	inactive
O=[N+]([O-])c1ccc(NS(=O)(=O)c2ccccc2)c(Cl)c1	11.2 µM (active)
O=[N+]([O-])c1cc2ccccc2nc1-c1ccccc1	inactive
O=[N+]([O-])c1ccc2oc(-c3cccc(O)c3)nc2c1	inactive
COCc1ccc(C(=O)NC2CC(C)(C)Cc3c2cnn3-c2ccc(C)cc2)o1 (stereo not drawn)	inactive
COCCOC(=O)C1=C(C)NC(=O)CC1c1cc2c(cc1Br)OCO2 (stereo not drawn)	inactive
CCc1c(Nc2ccccc2Cl)nc(N)[nH]c1=O	inactive
COc1ccc(CNC(=O)c2cc3c(=O)[nH]c4ccc(C)cc4c3s2)c(OC)c1	inactive
CC(=O)Nc1ccc(C(=O)/C=C/c2ccc[nH]2)cc1	inactive
Clc1ccc2c(c1)C1=C(C(c3ccncc3)O2)C(c2ccc(Br)cc2)n2ncnc2N1 (stereo not drawn)	11.6 µM (active)
COc1ccc(OC)c(NC(=O)CN2CCN(C(=O)c3ccco3)CC2)c1	inactive
Cc1ccc2nc(C)cc(N/N=C/c3ccc(F)cc3)c2c1	inactive
COc1ccc(NC(=O)c2nc(-n3nc(C)cc3C)ccc2Cl)cc1Cl	inactive
COc1ccc(C(=O)Nc2ccccc2C(=O)N2CCN(c3ccccc3)CC2)cc1	inactive
O=C(NNc1ccccc1Cl)C(O)(c1cccc(C(F)(F)F)c1)c1cccc(C(F)(F)F)c1	18.4 µM (active)
CCOC(=O)CC1=C(C(=O)OCC)[C@H](c2cc(OC)c(OC)cc2OC)C(C#N)=C(N)O1	inactive
COC(CNC(=O)c1ccc2c(c1)ncn2-c1cc(C)cc(C)c1)OC	inactive
Cn1c(=O)c2c(O)c(C=NCC3CCCCC3)c(=O)n(C)c2n(C)c1=O	inactive

SMILES	Potency
Cn1c2ccccc2c2c(C(=O)N3CCN(c4ccc(F)cc4)CC3)cn(C3CCCC3)c(=O)c21	inactive and 17.8 µM (active)
O=C(Nc1nc(-c2ccc3c(c2)OCO3)cs1)c1ccncc1	7.94 µM (active)
O=C(c1ccc(NS(=O)(=O)c2ccc3[nH]c(=O)[nH]c3c2)cc1)N1CCCCC1	inactive
Cc1ccc(C(=O)NNC(=O)c2ccncc2)cc1S(=O)(=O)N1CCCCC1	inactive
Cc1ccc(OCC(=O)Oc2ccccc2[N+](=O)[O-])cc1	inactive
Cc1cccc(Cn2c(SCCO)nc3c2c(=O)n(C)c(=O)n3C)c1	inactive
O=C(NN=CC=Cc1ccccc1)C(O)C(O)C(=O)NN=CC=Cc1ccccc1 (stereo not drawn)	inactive
O=[N+]([O-])c1ccc(S(=O)(=O)Nc2cccc(-c3ccc(N4CCCC4)nn3)c2)cc1	inactive
O=C(CN(CC1CCCO1)C(=O)CNS(=O)(=O)c1ccc(Cl)cc1)NCc1ccccc1 (stereo not drawn)	inactive
O=C(COC(=O)c1cccnc1Cl)Nc1ccc(S(=O)(=O)N2CCOCC2)cc1	inactive
Cc1cc(NC(=O)C(C)SCC(=O)Nc2ccccc2N2CCCCC2)no1 (stereo not drawn)	inactive
Cc1ccccc1NC(=S)N(CCCN1CCOCC1)Cc1cccs1	inactive
O=C(CCC1CCCN(C(=O)c2ccc(F)c(F)c2)C1)N1CCN(c2ccccn2)CC1 (stereo not drawn)	inactive
Cc1ccccc1N1CC(C(=O)Nc2nnc(SCCC3OCCO3)s2)CC1=O (stereo not drawn)	inactive
COc1ccccc1N(CC(=O)Nc1ccccc1C(=O)N1CCCC1)S(C)(=O)=O	inactive
CC(C)CC(=O)Nc1ccc(Cc2ccncc2)cc1	inactive
Cc1cc(N2CCN(Cc3ccc4c(c3)OCO4)CC2)n2ncnc2n1	inactive
CN1CCN(c2ccc([N+](=O)[O-])c(Sc3nc4ccccc4[nH]3)c2)CC1	inactive
O=C(O)c1ccc(N/N=C/c2cn(-c3ccccc3)nc2-c2cccs2)cc1	4.47 µM (active)
CCN(CC)c1ccc(/C=N/Nc2nc(C)cc(=O)[nH]2)cc1	inactive
O=C(O)[C@@H]1CCCN1c1ncnc2sc3c(c12)CCC3	inactive
CC(C)(C)C(=O)Nc1cccc(-c2ccc[nH]2)n1	inactive
O=C(CNC(=O)C1COc2ccccc2O1)N/N=C/c1cc(Br)c(O)c(Br)c1 (stereo not drawn)	inactive
COC(=O)NC1(C(F)(F)F)NC(=O)N(C2CCCCC2)C1=O (stereo not drawn)	inactive
O=C(CCl)NNc1nc(-c2ccccc2)c2cc(Cl)ccc2n1	6.31 µM (active)
